Screening results: PubChem, several laboratories
Rows were chosen to be rich in hits. Some 1.8% of all compounds tested hit in one or more screens of this group.
LANA-H2A inh = blocks KSHV LANA binding to histone H2A/H2B; cell-free LANA-H2A/H2B peptide, fluorescence polarization; AID 2629; Q9QR71; inhibition, % (concentration not given with the values); actives 0.6% (n = 320,000); in the data active means inhibition mostly above about 10%, no sharp cut-off; inactive means mostly below about 6.7%
TLR4-MyD88 BLA = TLR4-MyD88 interaction inhibition in cells; inhibition, % at 8.4 µM; HeLa CL3-4 TLR4/MyD88 BLA complementation, FRET ratio; AID 861; actives 0.18% (n = 200,000); in the data active means inhibition above about 25%
NOD2 RIPK2 PPI = blocks binding of human NOD2 to RIPK2 | CHO BLA complementation NOD2-RIPK2, CCF4 ratio | actives 0.38% (n = 360,000) | AID 624267 | O43353 | inhibition, % at 4.98 µM; in the data active means inhibition above about 21%
TLR9-MyD88 inh = blocks human TLR9 binding to MyD88; Q9NR96+Q99836; CHO BLA complementation TLR9-MyD88, CCF4 FRET ratio; inhibition, % at 4.98 µM; actives 0.21% (n = 340,000); AID 504734;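 active means inhibition above the mean over all tested compounds plus 3 SD, cut at about 21% in these data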
Rtt109 Vps75 = C. albicans Rtt109 histone acetyltransferase inhibition. Q5AAJ8. purified Rtt109/Vps75, ThioGlo CoA-SH fluorescence, 4 h. inhibition, % at 34.9 µM. actives 0.16% (n = 330,000). AID 540336;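 active means inhibition of at least 50% in every replicate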
m5-HT2A agonist = agonists of mouse serotonin 5-HT2A receptor (HTR2A); CHO-K1 mHTR2A beta-arrestin complementation, luminescence; percent of 30 µM serotonin response; activation, % at 7.6 µM; actives 0.66% (n = 360,000);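 active means activation above a run cutoff, the mean activation of all tested compounds plus 3 SD, cut at about 14% in these data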
TLR9-MyD88 cf = TLR9-MyD88 interaction inhibition, confirmation. shares compounds with TLR9-MyD88 inh. CHO TLR9/MyD88 BLA complementation, CCF4 FRET ratio. inhibition, % at 4.98 µM. actives 51% (n = 680). AID 540250;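 active means mean inhibition across three repeats above about 21% taken from the earlier screen, limit read from the data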;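 further: blue over green emission ratio reports constitutive TLR9 MyD88 association via BLA complementation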
BLA counter = non-selective beta-lactamase inhibitors in TLR9-MyD88 counter-screen. actives 7% (n = 680). shares compounds with TLR9-MyD88 inh. inhibition, % at 4.98 µM. CHO-BLA cells, CCF4 FRET ratio, BLA reporter. AID 540251;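 active means mean inhibition above a 50% cutoff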;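 further: counterscreen of TLR9-MyD88 hits on CMV-driven BLA in CHO-K1 cells; higher means less blue over green ratio so more BLA blockade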
TLR9 CHO cytotox = CHO cell toxicity counter-screen for TLR9-MyD88 inhibitors. inhibition, % at 4.98 µM. TLR9-MyD88 CHO cells cytotoxicity, luminescence. actives 39% (n = 680). shares compounds with TLR9-MyD88 inh; in the data active means inhibition above about 11%
Hits are given with their value; - = inactive; . = no result shown.

SMILES | LANA-H2A inh | TLR4-MyD88 BLA | NOD2 RIPK2 PPI | TLR9-MyD88 inh | Rtt109 Vps75 | m5-HT2A agonist | TLR9-MyD88 cf | BLA counter | TLR9 CHO cytotox
CS(=O)(=O)c1ncc(Cl)c(C(=O)Nc2ccc(OC(F)F)cc2)n1 | - | . | 73.0 | 42.4 | - | - | 45.1 | - | 97.1
O=C1/C(=C\c2cc([N+](=O)[O-])ccc2O)SC(=S)N1Cc1ccc(Cl)cc1 | - | . | - | 23.5 | - | - | - | - | -
CN(C)c1ccc(/C=C(\Cl)c2nc3ccccc3s2)cc1 | - | - | - | 25.3 | - | - | - | - | -
CN1/C(=C\C(=O)c2cncc(Br)c2)C(C)(C)c2ccccc21 | - | - | - | 21.5 | - | - | - | - | 25.6
c1ccc(-c2ccc3ncccc3n2)cc1 | . | . | - | . | . | - | . | . | .
CS(=O)(=O)c1ncc(Cl)c(C(=O)Nc2ccc(N3CCOCC3)cc2)n1 | - | - | 47.2 | 43.0 | 109.6 | - | 46.6 | - | 95.4
Cc1ccc(S(=O)(=O)C=CS(=O)(=O)c2ccc(C)cc2)cc1 | . | . | - | 29.0 | . | - | 37.2 | - | 97.3
Cc1ccc(S(=O)(=O)Nc2ccccc2C(=O)N2CCCC2)cc1 | - | . | - | - | - | - | . | . | .
CCS(=O)(=O)Nc1ccc(C(=O)c2ccccc2)cc1 | - | - | - | 22.3 | - | - | - | - | -
Cc1ccc(CN2CC(N3CCN(C)CC3)CS2(=O)=O)cc1 (stereo unspecified) | . | . | - | . | . | - | . | . | .
O=C(Nc1cccc(C(F)(F)F)c1)c1ccc(-c2ccc(F)c(F)c2)c2ccoc12 | . | . | - | . | . | - | . | . | .
Cc1sc(NC(=O)CN2C(=O)NC3(CCCC3)C2=O)nc1-c1ccc(F)cc1 | - | . | - | - | - | - | . | . | .
O=C(CSc1n[nH]c(-c2ccncc2)n1)Nc1ccccc1 | - | . | - | - | - | - | . | . | .
CN(C)CCNc1ncnc2c1ncn2[C@H]1CN(Cc2ccc(-c3ccccc3)cc2)C[C@@H](CO)O1 | . | . | - | . | . | - | . | . | .
O=C(C(=O)N1CCC(c2ccccc2)CC1)c1cccc([N+](=O)[O-])c1 | . | . | - | . | . | - | . | . | .
CCOC(=O)CNC(=O)CSc1nc(-c2ccc(OC)cc2)ns1 | - | - | - | 22.4 | - | - | - | - | -
COc1ccccc1C1C=C(c2ccc(Cl)cc2)Nc2nc(N3C(=O)CCC3=O)nn21 (stereo unspecified) | - | - | 53.0 | 46.7 | . | - | - | - | -
Cc1c(C(=O)O)sc2nc3n(c(=O)c12)CCCCC3 | - | - | - | - | - | - | . | . | .
COc1ccc(C(=O)c2sc3nc(-c4ccc(OC)cc4)ccc3c2N)cc1 | - | - | - | 20.8 | - | - | 44.9 | - | -
O=C(CCNC(=O)c1ccccc1Cl)Nc1cc(C(F)(F)F)ccc1Cl | - | - | - | - | - | - | . | . | .
CCOC(=O)C1(C)CCN1C(=O)c1ccc(C(C)(C)C)cc1 (stereo unspecified) | . | . | - | . | . | - | . | . | .
CN(C)c1ccc(C2C=C(c3ccc(Cl)cc3OC(F)F)Nc3ncnn32)cc1 (stereo unspecified) | - | . | - | - | - | - | . | . | .
COc1ccc(OC(=O)N2CCOCC2)cc1 | - | . | - | - | - | - | . | . | .
COc1ccc(NC(=O)c2sc3nc(-c4cccnc4)ccc3c2N)cc1 | - | . | - | 34.1 | - | - | - | - | -
Cc1cc(C(=O)N2CCC2(C)C(=O)O)c(C)o1 (stereo unspecified) | . | . | - | . | . | - | . | . | .
CCOC(=O)C1=C[C@@H](c2ccccc2)N(S(=O)(=O)c2ccc(C)cc2)[C@H]1c1ccccc1Cl | . | . | - | . | . | - | . | . | .
CC(=O)OC1CCC2C3CCc4cc(O)ccc4C3CCC12C (stereo unspecified) | . | . | - | - | - | - | . | . | .
